About 410 targets per protein were measured; listed, in parts, are those with the strongest signals and a random draw of the rest.
Assays:
Experiment in all cases: glycan array binding signal (z-score within array); higher = stronger binding
Details in all cases: glycan notation: IUPAC condensed, linker removed
[1] = biological target: Fuc(a1-2)Gal(b1-4)GlcNAc(b1-2)Man
How it was run: (§1)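 The Consortium for Functional Glycomics database supplied 3228 glycan arrays, of which those lacking an available protein sequence were dropped. The binding signal, a within-array Z-score, was averaged across arrays of the same protein sequence and across linkers. Negative scores can be read as non-binding.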

[2] = biological target: Fuc(a1-2)Gal(b1-4)[Fuc(a1-3)]GlcNAc(b1-2)[Fuc(a1-2)Gal(b1-4)[Fuc(a1-3)]GlcNAc(b1-4)]Man(a1-3)[Fuc(a1-2)Gal(b1-4)[Fuc(a1-3)]GlcNAc(b1-2)Man(a1-6)]Man(b1-4)GlcNAc(b1-4)GlcNAc
How it was run: as §1

[3] = biological target: Fuc(a1-2)Gal6S(b1-4)Glc6S
How it was run: as §1

[4] = biological target: Fuc(a1-2)[Gal(a1-3)]Gal(b1-3)GalNAc
How it was run: as §1

[5] = biological target: Fuc(a1-2)[Gal(a1-3)]Gal(b1-4)GlcNAc(b1-2)Man(a1-3)[Fuc(a1-2)[Gal(a1-3)]Gal(b1-4)GlcNAc(b1-2)Man(a1-6)]Man(b1-4)GlcNAc(b1-4)[Fuc(a1-6)]GlcNAc
How it was run: as §1

[6] = biological target: Fuc(a1-2)[Gal(a1-4)]Gal(b1-4)GlcNAc
How it was run: as §1

[7] = biological target: Fuc(a1-2)[GalNAc(a1-3)]Gal(b1-4)GlcNAc(b1-6)GalNAc
How it was run: as §1

[8] = biological target: Fuc(a1-3)[Gal(b1-4)]GlcNAc
How it was run: as §1

[9] = biological target: Fuc(a1-3)[Gal(b1-4)]GlcNAc(b1-3)Gal(b1-4)[Fuc(a1-3)]GlcNAc
How it was run: as §1

[10] = biological target: Fuc(a1-3)[Gal(b1-4)]GlcNAc(b1-3)Gal(b1-4)[Fuc(a1-3)]GlcNAc(b1-3)Gal(b1-4)[Fuc(a1-3)]GlcNAc
How it was run: as §1

[11] = biological target: Fuc(a1-3)[Gal(b1-4)]GlcNAc(b1-4)Gal(b1-4)[Fuc(a1-3)]GlcNAc(b1-4)Gal(b1-4)[Fuc(a1-3)]GlcNAc
How it was run: as §1

[12] = biological target: Fuc(a1-4)GlcNAc
How it was run: as §1

[13] = biological target: Gal(a1-3)Gal(b1-3)[Fuc(a1-4)]GlcNAc(b1-2)Man(a1-3)[Gal(a1-3)Gal(b1-3)[Fuc(a1-4)]GlcNAc(b1-2)Man(a1-6)]Man(b1-4)GlcNAc(b1-4)GlcNAc
How it was run: as §1

[14] = biological target: Gal(a1-3)[Gal(a1-4)]Gal(b1-4)GlcNAc
How it was run: as §1

[15] = biological target: Gal(a1-4)Gal(b1-3)GlcNAc(b1-2)Man(a1-3)[Gal(a1-4)Gal(b1-3)GlcNAc(b1-2)Man(a1-6)]Man(b1-4)GlcNAc(b1-4)GlcNAc
How it was run: as §1

[16] = biological target: Gal(b1-3)Gal
How it was run: as §1

[17] = biological target: Gal(b1-3)GalNAc
How it was run: as §1

[18] = biological target: Gal(b1-3)[Neu5Ac(a2-6)]GalNAc
How it was run: as §1

[19] = biological target: Gal(b1-3)[Neu5Ac(a2-6)]GlcNAc(b1-4)Gal(b1-4)Glc
How it was run: as §1

[20] = biological target: Gal(b1-4)GlcNAc(b1-2)Man(a1-3)[Gal(b1-4)GlcNAc(b1-2)Man(a1-6)][Gal(b1-4)GlcNAc(b1-4)]Man(b1-4)GlcNAc(b1-4)[Fuc(a1-6)]GlcNAc
How it was run: as §1

[21] = biological target: Gal(b1-4)GlcNAc(b1-2)Man(a1-3)[Man(a1-6)]Man(b1-4)GlcNAc(b1-4)GlcNAc
How it was run: as §1

[22] = biological target: Gal(b1-4)GlcNAc(b1-3)Gal(b1-4)GlcNAc(b1-2)Man(a1-3)[Gal(b1-4)GlcNAc(b1-3)Gal(b1-4)GlcNAc(b1-2)Man(a1-6)]Man(b1-4)GlcNAc(b1-4)GlcNAc
How it was run: as §1

[23] = biological target: Gal(b1-4)GlcNAc(b1-3)Gal(b1-4)GlcNAc(b1-3)Gal(b1-4)GlcNAc(b1-2)Man(a1-3)[Gal(b1-4)GlcNAc(b1-3)Gal(b1-4)GlcNAc(b1-3)Gal(b1-4)GlcNAc(b1-2)Man(a1-6)]Man(b1-4)GlcNAc(b1-4)GlcNAc
How it was run: as §1

[24] = biological target: Gal(b1-4)GlcNAc(b1-3)Gal(b1-4)GlcNAc(b1-3)Gal(b1-4)GlcNAc(b1-3)Gal(b1-4)GlcNAc(b1-3)Gal(b1-4)GlcNAc(b1-2)Man(a1-3)[Gal(b1-4)GlcNAc(b1-3)Gal(b1-4)GlcNAc(b1-3)Gal(b1-4)GlcNAc(b1-3)Gal(b1-4)GlcNAc(b1-3)Gal(b1-4)GlcNAc(b1-2)Man(a1-6)]Man(b1-4)GlcNAc(b1-4)GlcNAc
How it was run: as §1

[25] = biological target: Gal(b1-4)GlcNAc(b1-3)[Fuc(a1-3)GlcNAc(b1-6)]Gal(b1-4)Glc
How it was run: as §1

[26] = biological target: Gal6S(b1-4)Glc
How it was run: as §1

[27] = biological target: GalNAc(b1-4)GlcNAc(b1-2)Man(a1-3)[GalNAc(b1-4)GlcNAc(b1-2)Man(a1-6)]Man(b1-4)GlcNAc(b1-4)GlcNAc
How it was run: as §1

[28] = biological target: GalNAc(b1-6)GalNAc
How it was run: as §1

[29] = biological target: GalNAc6S(b1-4)GlcNAc
How it was run: as §1

[30] = biological target: Glc(a1-6)Glc(a1-6)Glc(a1-6)Glc
How it was run: as §1

B1: MGL1 (Mus musculus), P49300 (protein)
chain: MIYENLQNSRIEEKTQEPGKAPSQSFLWRILSWTHLLLFSLGLSLLLLVVVSVIGSQNSQLRRDLGTLRATLDNTTSKIKAEFQSLDSRADSFEKGISSLKVDVEDHRQELQAGRDLSQKVTSLESTVEKREQALKTDLSDLTDHVQQLRKDLKALTCQLANLKNNGSEVACCPLHWTEHEGSCYWFSESEKSWPEADKYCRLENSHLVVVNSLEEQNFLQNRLANVVSWIGLTDQNGPWRWVDGTDFEKGFKNWAPLQPDNWFGHGLGGGEDCAHITTGGPWNDDVCQRTFRWICEMKLAKES
glycan array binding signal (z-score) [1]: 0.007
glycan array binding signal (z-score) [2]: 0.824
glycan array binding signal (z-score) [3]: 0.081
glycan array binding signal (z-score) [4]: -0.265
glycan array binding signal (z-score) [5]: -1.16
glycan array binding signal (z-score) [6]: 1.45
glycan array binding signal (z-score) [7]: 0.044
glycan array binding signal (z-score) [8]: 5.46
glycan array binding signal (z-score) [9]: 3.95
glycan array binding signal (z-score) [10]: 5.1
glycan array binding signal (z-score) [11]: 9.12
glycan array binding signal (z-score) [12]: 0.064
glycan array binding signal (z-score) [13]: -0.177
glycan array binding signal (z-score) [14]: 1.06
glycan array binding signal (z-score) [15]: 2.41
glycan array binding signal (z-score) [16]: -0.039
glycan array binding signal (z-score) [17]: -0.112
glycan array binding signal (z-score) [18]: -0.361
glycan array binding signal (z-score) [19]: 0.273
glycan array binding signal (z-score) [20]: 3.48
glycan array binding signal (z-score) [21]: 0.201
glycan array binding signal (z-score) [22]: 2.62
glycan array binding signal (z-score) [23]: 3.01
glycan array binding signal (z-score) [24]: 2.31
glycan array binding signal (z-score) [25]: 4.54
glycan array binding signal (z-score) [26]: 0.208
glycan array binding signal (z-score) [27]: 0.218
glycan array binding signal (z-score) [28]: -0.374
glycan array binding signal (z-score) [29]: 0.509
glycan array binding signal (z-score) [30]: -0.085
